# Mcl1-Noxa inh – Mcl-1/Noxa interaction inhibition. Q07820. TR-FRET Mcl-1/Noxa peptide binding, 2 h. inhibition, % at 21.7 µM. 1.5% of 220,000 active. AID 1022;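 active = compounds that cut the protein-peptide binding signal by more than 50% relative to plate controls in a single-dose test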;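 note: His-tagged Mcl-1 with rhodamine Noxa BH3 peptide and terbium anti-His antibody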
# Target sequence (Q07820 whole entry, looked up): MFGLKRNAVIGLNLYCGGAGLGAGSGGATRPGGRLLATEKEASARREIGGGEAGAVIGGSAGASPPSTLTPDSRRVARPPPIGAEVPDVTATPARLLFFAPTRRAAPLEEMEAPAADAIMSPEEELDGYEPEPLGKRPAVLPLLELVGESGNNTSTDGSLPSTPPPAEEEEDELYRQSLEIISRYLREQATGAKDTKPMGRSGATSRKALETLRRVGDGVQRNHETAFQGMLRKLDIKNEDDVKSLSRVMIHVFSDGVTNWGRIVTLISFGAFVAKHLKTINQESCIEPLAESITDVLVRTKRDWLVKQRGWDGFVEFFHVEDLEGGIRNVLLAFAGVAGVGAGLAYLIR
# Mcl1-Bid inh – Mcl-1/Bid interaction inhibition; Q07820; TR-FRET Mcl-1/Bid-Dy647 peptide binding, 1536-well; inhibition, % at 21.7 µM; 0.97% of 220,000 active; AID 1021;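 active = compounds that cut the binding signal by more than half at the single screening dose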;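 note: His-tagged Mcl-1 with europium anti-His antibody binding Bid BH3 peptide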
# GLD-1 TGE inh – GLD-1-TGE RNA interaction inhibition (C. elegans) | Q17339 | purified GLD-1 + fluorescein TGE RNA, fluorescence polarization | AID 2280 | 0.44% of 320,000 active | inhibition, % at 5.96 µM;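 active = percent inhibition above a per-plate cutoff, the plate mean of test compounds plus 3 SD, cut at about 30% in these data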
# MCL1 BIM primary – inhibitors of human MCL1 binding to BIM-BH3 peptide; 0.68% of 320,000 active; GST-MCL1 / FITC-Bim-BH3 fluorescence polarization; Q07820; inhibition, % at 10.9 µM;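 active = inhibition above the mean inhibition of all tested compounds plus 3 SD, set per campaign, cut at about 40% in these data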;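 note: higher means more loss of mP so more displacement of Bim peptide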
# Mcl-1 Bim block – human Bim-Mcl-1 interaction inhibition. Q07820. Bead-based flow cytometry, Bim peptide-Mcl-1 binding. inhibition, % at 10 µM. 0.1% of 190,000 active; in the data active = inhibition above about 40%
# BCLXL inh – blocks human Bcl-xL binding to Bim BH3 peptide | Q07817 | GST-Bcl-xL / FITC-Bim BH3 peptide fluorescence polarization | inhibition, % at 10.9 µM | 0.7% of 320,000 active | AID 2129;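 active = inhibition above the mean of all tested compounds plus 3 SD, cutoff set per campaign, cut at about 30% in these data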;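 note: inhibitors lower millipolarization by displacing the labeled peptide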
# Target sequence (Q07817 whole entry, looked up): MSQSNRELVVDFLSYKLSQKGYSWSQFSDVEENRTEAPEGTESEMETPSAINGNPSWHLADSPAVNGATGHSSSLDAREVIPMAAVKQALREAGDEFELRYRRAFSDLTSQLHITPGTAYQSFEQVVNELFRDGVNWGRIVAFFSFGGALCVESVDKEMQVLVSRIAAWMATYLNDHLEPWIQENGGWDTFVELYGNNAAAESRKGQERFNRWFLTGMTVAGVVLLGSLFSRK
# A number is an active result; – = inactive; · = no result shown; ! = not confirmed by another sample. A selection: hits, their analogues and other compounds. The true share with any hit is near 2.3%.
SMILES,Mcl1-Noxa inh,Mcl1-Bid inh,GLD-1 TGE inh,MCL1 BIM primary,Mcl-1 Bim block,BCLXL inh
O=S(=O)([N-]c1nc2ccccc2nc1-[n+]1ccccc1)c1ccccc1,–,–,–,–,–,–
Cc1nc2cc(NC(=O)N3CCN(c4ccccn4)CC3)ccc2o1,–,–,–,–,–,–
COc1cccc(C(=O)Oc2c(CN3CCOCC3)cc(Cl)c3cccnc23)c1,–,–,–,–,–,–
O=C1CCCc2oc3c(cc(NS(=O)(=O)c4ccc5c6c(cccc46)C(=O)N5)c4ccccc43)c21,61,–,–,–,·,–
COc1cccc(NC(=O)CCNS(=O)(=O)c2cccc3nonc23)c1,·,·,–,–,·,–
CN(C)c1ccc(/C=C/c2ccc3c4ccccc4ccc3[n+]2-c2ccccc2)cc1,84.2,–,·,·,–,·
CCN(C(=O)CN1CCN(C)CC1)c1cccc2ccccc12,–,56.5,–,–,–,–
O=C(/C=C\Nc1ccc(S(=O)(=O)Nc2ncccn2)cc1)c1cccc2ccccc12,–,95.9,–,–,·,–
Fc1cc2[nH]c(=S)[nH]c2c(Br)c1N1CCSCC1,·,·,–,–,·,–
O=C(NNC(=O)c1ccc(O)cc1O)c1ccc(Cl)cc1,–,56,–,–,–,–
CSCCC(NC(=O)c1cccc(C)c1)C(=O)NNC(=O)c1cccs1 (stereo unspecified),·,·,–,·,·,·
COc1ccc(/C=C/C(=O)OCC(=O)Nc2ccc(N3CCOCC3)cc2)cc1,–,–,–,–,–,–
NC(=O)CSc1nc2scc(-c3ccco3)c2c(=O)n1-c1ccccc1,55,–,–,–,–,–
COc1ccccc1/C=C/C=c1\sc2nc(=O)c(Cc3ccccc3)nn2c1=O,50.9,–,–,–,·,–
COC(=O)CCC(=O)Nc1nccs1,–,–,–,–,–,–
CCCCC(C(=O)OCC)C(N)Cc1ccc(F)cc1 (stereo unspecified),–,–,–,–,98.0,–
CN1/C(=C\C=Nc2ccc3ccccc3c2)C(C)(C)c2ccccc21,–,–,–,–,–,–
O=C(NNS(=O)(=O)c1ccccc1)C1CC(c2cccnc2)=NO1 (stereo unspecified),–,–,–,–,–,–
COc1ccccc1NS(=O)(=O)c1cccc(C(=O)N2CCN(Cc3ccc4c(c3)OCO4)CC2)c1,·,·,–,–,·,–
O=C(Nc1nccs1)C1CC(=O)N(Cc2ccco2)C1 (stereo unspecified),–,88,–,–,–,–
CCc1nc(N)c(C#N)c(-c2ccc(OC)c(OC)c2)c1C,–,–,–,–,–,–
CSc1ccccc1NC(=O)c1noc2c1CCC2,66.2,–,–,–,–,–
COc1ccc(S(=O)(=O)N2CCc3ccccc32)cc1C(=O)N1CCOCC1,·,·,–,–,·,–
COc1cccc(Nc2nc(NCC3CCCO3)c3ccccc3n2)c1 (stereo unspecified),–,91.8,–,–,–,–
CCOc1cc(C2CC(=O)N3CN(C4CCCCC4)CSC3=C2C#N)ccc1O (stereo unspecified),57,–,–,–,–,–
SMILES,Mcl1-Noxa inh,Mcl1-Bid inh,GLD-1 TGE inh,MCL1 BIM primary,Mcl-1 Bim block,BCLXL inh
CCOc1ccc(/C=C/[N+](=O)[O-])c2ccccc12,76,–,–,–,–,–
CCOc1cc(CN2CCC(n3nccc3NC(=O)C3CC3)CC2)ccc1O,·,·,–,–,·,–
CN1CCN(C(c2cccnc2)c2ccc3cccnc3c2O)CC1 (stereo unspecified),52,–,–,–,–,–
O=C(O)C1(c2ccccc2)CCN(S(=O)(=O)c2ccc(Cl)cc2)CC1,·,·,–,–,·,–
Cc1cc(-c2onc(C)c2C(=O)O)no1,–,–,–,–,·,–
COc1cc([C@H]2OC[C@H]3[C@@H]2CO[C@@H]3c2ccc(O[C@H]3O[C@H](CO)[C@@H](O)[C@H](O)[C@H]3O)c(OC)c2)ccc1O[C@@H]1O[C@H](CO)[C@@H](O)[C@H](O)[C@H]1O,·,·,–,·,·,·
CN1CCN(S(=O)(=O)c2ccc3c(c2)oc(=O)n3C)CC1,·,·,–,–,·,–
COc1ccc(C(=O)Oc2c(CN3CCOCC3)cc(Cl)c3cccnc23)cc1,–,54.0,–,–,–,–
COc1ccc(NC(=O)COC(=O)Cn2nnc3ccccc32)cc1,–,–,–,–,–,–
c1ccc(CCCN2CCN(c3ccccc3)CC2)cc1,·,·,–,–,·,–
c1ccc(-c2nnc(OCCN3CCOCC3)c3ccccc23)cc1,–,–,–,–,79,–
CC(=O)Oc1cccc(N2C(=O)C3C4C=CC(CC4)C3C2=O)c1 (stereo unspecified),·,·,–,–,·,–
COc1ccc(C(=O)Nc2cccc(/C=C(\CCC(=O)O)c3nc4ccccc4s3)c2)cc1,85,–,–,–,·,–
CCN(c1ccc(NC(=O)CN2C(=O)NC3(CCOc4ccccc43)C2=O)cc1)C(C)C (stereo unspecified),66,–,–,–,–,–
C[C@H](CO)N1C[C@H](C)[C@@H](CN(C)Cc2ccc(Oc3ccccc3)cc2)Oc2c(NS(=O)(=O)c3cn(C)cn3)cccc2C1=O,·,·,–,·,·,·
CC(C(=O)Nc1ccc2c(c1)OCO2)n1cnc2c1c(=O)n(C)c(=O)n2C (stereo unspecified),·,·,–,–,·,–
O=C(CSc1nc2ccccc2c(=O)[nH]1)c1ccc(O)cc1O,–,–,·,·,–,·
CCCCCC1CC(CC#CCN2CCOCC2)C(=O)O1 (stereo unspecified),–,51.1,–,–,–,–
CC1(C)CCC[C@@]2(C)CC=C(C(=O)O)[C@@H]3C[C@]312,·,·,–,–,·,–
CCOc1ccc(C(=O)Nc2ccc(N3CCCC3)cc2)cc1,63,–,–,–,–,–
O=C(Nc1ccc2sccc2c1)c1ccc(Cl)s1,–,82.1,–,–,–,–
O=C(O)CSc1cc(C(=O)c2cc(F)ccc2O)cn2c(=O)c3c(-c4ccccc4)csc3nc12,104.2,–,–,–,·,–
COc1ccc(C(C)=O)cc1COc1ccc(Cl)cc1Cl,–,92,–,–,·,–
CCOc1cccc2sc(=NC(=O)CCS(=O)(=O)c3ccc(F)cc3)n(C)c12,·,·,–,–,·,–
Oc1cc2c(cc1C(c1ccc(Cl)c(Cl)c1)N1CCCC1)OCO2 (stereo unspecified),91.9,94.4,·,·,–,·
O=C(/C=C/c1ccco1)NC(=S)Nc1cc(-c2nc3ccccc3s2)ccc1Cl,64.2,62.9,–,–,–,–
CCn1c(-c2ccccc2)csc1=Nc1ccc(O)cc1,64,–,–,–,–,–

# From PubChem BioAssay
